Screening results from PubChem BioAssay.
SARS PLP yeast – SARS-CoV PLP inhibition in yeast; S. cerevisiae expressing SARS-CoV PLpro, growth rescue; AID 485353; 330,000 compounds, 0.19% hits; Potency, µM (titrated, usually from 32.9 µM), for the others: at the highest dose activity, positive = growth rescue, most hits filed as activators; calls by dose curve; also: 0% is about no effect; nearly all actives have a fitted effect of over 55% in size
AmpC inh detg – inhibitors of E. coli AmpC beta-lactamase with detergent | 370,000 compounds, 0.041% hits | P00811 | Potency, µM (series often up to 114 µM), without a hit: at the highest dose activity change, negative = inhibition, actives largely listed as inhibitors | AmpC hydrolysis of nitrocefin, absorbance 480 nm, 0.01% Triton;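 also: 0% = no-compound wells and -100% = no-enzyme wells; nearly all actives have a fitted effect of over 25% in size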
Target sequence (P00811 whole entry, looked up): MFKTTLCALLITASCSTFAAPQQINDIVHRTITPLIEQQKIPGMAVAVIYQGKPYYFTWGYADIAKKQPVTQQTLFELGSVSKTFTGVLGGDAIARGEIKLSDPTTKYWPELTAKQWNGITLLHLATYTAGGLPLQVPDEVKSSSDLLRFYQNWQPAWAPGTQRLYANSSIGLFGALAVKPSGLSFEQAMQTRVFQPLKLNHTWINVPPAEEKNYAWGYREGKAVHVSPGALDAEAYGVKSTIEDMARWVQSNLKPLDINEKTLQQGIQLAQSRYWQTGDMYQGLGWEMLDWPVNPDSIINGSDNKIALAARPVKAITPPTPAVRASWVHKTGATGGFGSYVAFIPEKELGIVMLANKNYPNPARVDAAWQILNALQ
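AmpC (5.3 nM in the dispensed reagent) in 20 mM phosphate pH 7.0 with 0.01% (detergent screen) or 0.0001% Triton X-100 was preincubated with compounds for 15 min at room temperature. Nitrocefin was then added from an 800 uM solution, and hydrolysis was followed at 480 nm.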
AmpC no deterg – inhibitors of E. coli AmpC beta-lactamase without detergent; Potency, µM (doses to about 57.1 µM), for inactives: at the top dose activity change, negative = inhibition, usual class: inhibitors; AmpC nitrocefin hydrolysis, absorbance 480 nm, 0.0001% Triton; 330,000 compounds, 0.52% hits;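 also: plate controls were no compound for no effect and no enzyme for full effect; nearly all actives have a fitted effect of over 20% in size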
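AmpC (5.3 nM in the dispensed reagent) in 20 mM phosphate pH 7.0 with 0.01% (detergent screen) or 0.0001% Triton X-100 was preincubated with compounds for 15 min at room temperature. Nitrocefin was then added from an 800 uM solution, and hydrolysis was followed at 480 nm.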
FBPA Giardia inh – inhibitors of Giardia lamblia fructose-1,6-bisphosphate aldolase | purified Giardia FBPA | Potency, µM (top dose mostly 59.6 µM), for inactives: top-dose activity, negative = inhibition, hits mostly inhibitors | 290,000 compounds, 0.71% hits; also: % is scaled to controls: 0 for no effect and ±100 for the full control effect; nearly all actives have a fitted effect of over 55% in size
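Giardia FBPA (40 nM reagent) was preincubated 10 min at RT with compound (up to 57.5 uM final), then substrate plus GAPDH/TPI/NAD/arsenate coupling system with diaphorase/resazurin was added; resorufin fluorescence (525/598 nm) was read after 20 min.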
Numbers without * were called inactive; ? = inconclusive; · = no result given; [ ] = another dose, or the depositor's remark. A selection: hits, their analogues and other compounds. The true share with any hit is near 1.1%. Unless noted, calls follow the shape of the dose curve; as a rule, active = well fitted curve in the direction sought with a large enough effect; inconclusive = small, poorly fitted or top-dose-only effect, or another doubt; inactive = no such curve, though single readings can be large; an effect the other way counts as inactive or inconclusive. Potency is read from the fitted curve at half-maximal effect.

SMILES	SARS PLP yeast	AmpC inh detg	AmpC no deterg	FBPA Giardia inh
O=C1CSC(=S)N1/N=C/c1ccc(Cl)c([N+](=O)[O-])c1	0%	5%	13µM*	15%
COc1ccccc1/C=C1\SC(=S)N(CCC(=O)NNC(=O)c2ccccc2O)C1=O	4%	-8%	16µM*	11%
Cc1nc2ccc(Cl)cc2nc(C)/c1=N\O	-7%	?	-33%	14µM*
COCO[C@H]([C@@H](C)C=C(Br)Br)[C@@H](C)COCc1ccc(OC)cc1	·	·	·	1%
CN(C)CCCN(C(=O)c1ccc(S(=O)(=O)N2CCOCC2)cc1)c1nc2ccc(F)cc2s1	3%	-8%	82%	·
CC(=O)N1c2ccc(S(=O)(=O)N(C)CC(=O)N(Cc3ccccc3)C(C)C)cc2CC1C (configuration not stated)	·	-6%	·	·
COC(=O)[C@H](Cc1ccccc1)NC(=O)O[C@@H]1C(=O)c2ccc(OC)cc2O[C@H]1c1cccc(C(F)(F)F)c1	·	·	·	1%
COC(=O)c1c(NC(=O)COC(=O)c2ccc(NC(=O)CC#N)cc2)sc2c1CCCCC2	0%	2%	32µM*	3%
O=C(CSc1nnc(C2COc3ccccc3O2)o1)NC1CCCCC1 (configuration not stated)	4%	-5%	40µM*	3%
CCc1ccccc1Nc1cc(C(=O)NC(C)c2ccccc2)c2ccccc2n1 (configuration not stated)	·	4%	·	·
C=CCCN(C(C)C(=O)OC)S(=O)(=O)c1ccccc1Br (configuration not stated)	·	·	·	7%
COc1ccc(NC(=O)c2oc3ccccc3c2NC(=O)Cc2cccs2)c(OC)c1	·	5%	·	·
Cc1cc(C)c2cc3c(N)c(C(=O)N4CCc5ccccc5C4)sc3nc2c1	28%	2%	0.32µM*	2%
O=C(c1ccccc1)N1CCc2cc(CNS(=O)(=O)c3ccc(Cl)s3)ccc21	·	-4%	·	·
O=C1CSC(=S)N1/N=C/c1ccc2c(c1)OCCO2	0%	-15%	-28%	-7%
CCOC(=O)Cn1c(=NC(=O)CSC(C)=O)sc2cc(F)ccc21	2%	?	35µM*	1%
O=C(Nc1ccc(S(=O)(=O)Nc2nccs2)cc1)c1ccc(F)c(S(=O)(=O)N2CCOCC2)c1	0%	?	7.9µM*	5%
CC(=Nc1ccc(C)cc1)c1sc2ccccc2c1O	-25%	1%	7.9µM*	1%
Cc1cc(=O)c2ccccc2n1Cc1ccccc1	1%	-3%	45%	-2%
Cc1nc(NC2CCCCC2)c2nc(-c3ccccc3)n(C(C)CN(C)C)c2n1 (configuration not stated)	·	·	·	0%
CCC1Cc2cc(O)ccc2C2=C1c1ccc(O)cc1CC2CC (configuration not stated)	·	·	·	-2%
COc1ccc(/C=C2\CCCc3c2nc2ccccc2c3C(=O)O)cc1OC	1%	4%	-31%	7.9µM*
Cc1ccc(/C=C/c2onc(C)c2S(=O)(=O)N2CCC(C(=O)N3CC(C)Oc4ccccc43)CC2)cc1 (configuration not stated)	·	-5%	·	·
O=[N+]([O-])c1c(Nc2ccccc2O)cc(Cl)c2nonc12	-16%	-17%	32µM*	-7%
O=C(Oc1c(-c2ccccc2Cl)oc2ccccc2c1=O)c1ccc(Cl)cc1	-6%	-6%	18µM*	-4%
SMILES	SARS PLP yeast	AmpC inh detg	AmpC no deterg	FBPA Giardia inh
COc1ccc(C)c2sc(NC(=O)C3=COCCO3)nc12	-17%	?	40µM*	-27%
CCCCCCCCCCCCC/C=C/[C@@H](O)[C@H](CO)NC(=O)CCCCC	·	·	·	-14%
Cc1ccsc1C=Nc1ccc(O)cc1	-7%	-9%	-25%	5.6µM*
CCOC(=O)CSc1nnc(-c2c[nH]c3ccccc23)n1CC	-5%	-1%	-7%	-2%
COc1ccc(N2CCN(C(=O)c3cccc(NC(=O)c4nsc5ccccc45)c3)CC2)cc1	·	-2%	·	·
O=C1NC(=Nc2ccc(O)cc2)S/C1=C/c1ccco1	2%	0%	10µM*	-4%
N#CC1=C(N)OC2=C(CC/C2=C\c2ccccc2Cl)C1c1ccccc1Cl (configuration not stated)	3%	-3%	-57%	-10%
O=C(CNC(=O)c1ccc(F)cc1)N/N=C/c1cc(Br)ccc1OCc1ccccc1	9%	-2%	?	-10%
COc1ccc(/C=C(\C#N)C(=O)OCC(=O)NCc2ccccc2OC)cc1	-13%	?	32µM*	·
CN(C)C(=O)N1CCN(C(=O)c2ccco2)CC1	-2%	-13%	28µM*	0%
CCOC(=O)c1ccc(NC(=O)c2ccccc2)cc1	-7%	?	10µM*	-3%
O=C(NCc1ccco1)c1ccc(Cl)c(S(=O)(=O)N2CCOCC2)c1	-4%	-7%	-10%	1%
CN(C)C1CCN(CCCOc2ccc(-c3ccc(C#N)cc3)cc2)C1 (configuration not stated)	·	·	·	3%
Oc1ccccc1/C=N/Nc1ccccc1	-45%	4%	-21%	-5%
COc1ccccc1C(=O)NCC(=O)N/N=C/c1cc(Br)ccc1OCc1ccccc1	17%	2%	25µM*	-11%
CC(C)C(=O)Nc1ccc(C(=O)NNC(=O)c2ccco2)cc1	2%	-9%	2%	12%
Fc1ccc(NC(=S)Nc2cccc3cnccc23)cc1	-4%	-2%	-19%[11.4 µM]	2.8µM*
O=C(Cn1cc(C(=O)c2ccco2)c2ccccc21)Nc1ccccc1F	-1%	-2%	28µM*	1%
O=C(Nc1cccc(Cl)c1)Nc1nnc(-c2ccncc2)s1	7%	?	16µM*	-5%
Cc1cccc(-n2ncc3c(Nc4c(C)n(C)n(-c5ccccc5)c4=O)ncnc32)c1	13%	7%	11%	6%
COC(=O)c1c(NC(=O)COC(=O)c2ccccc2O)sc2c1CCCCC2	3%	?	-23%	4%
COC(=O)C1=C(C(=O)OC)[C@@H]2N(Cc3ccccc3)c3ccccc3[C@@]23C[C@@H](C(=O)OC)N(S(=O)(=O)c2ccc(C#N)cc2)C3=N1	·	·	·	4%[12.9 µM]
CCOc1ccccc1C(=O)Nc1c(C(=O)Nc2ccc(F)cc2)oc2ccccc12	·	4%	·	·
Oc1ccc(/C=N/NC(=S)Nc2cccnc2)c(O)c1O	24%	-15%	-48%	7.1µM*
Cc1ccc(S(=O)(=O)n2nc(OC(=O)c3ccccc3C)cc2N)cc1	4%	-14%	32µM*	-2%
C[C@H]1Cc2c(-c3ccccc3)nc3c(c2CO1)CN(C(=O)C1CCCCC1)CC3	·	·	·	1%[12.9 µM]
COc1ccc(-c2csc(NC(=O)c3ccc(S(=O)(=O)N4CCc5ccccc5C4)cc3)n2)cc1	11%	?	8.9µM*	2%
O=[N+]([O-])c1cc(/C=N\Nc2nc(-c3ccccc3)cs2)ccc1O	1%	6%	25µM*	-13%
